The results in this text go back to PubChem BioAssay (NCATS).

The target in assay [1] is Cytochrome P450 2C9 (Homo sapiens) (UniProt P11712). The assay can be described thus: qHTS Assay for Inhibitors and Substrates of Cytochrome P450 2C9 (AID 883). Note: potency is the fitted concentration of half-maximal effect; nearly all actives have a fitted effect of over 60% in size. The method in brief: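 Human CYP2C9 (10nM) with Luciferin-H at 100uM (its KM) in 25mM KPO4; compound preincubated 10 min at 37C, then NADPH regeneration for 60 min at 37C. Luciferin read by luminescence after detection reagent; normalized to 57uM sulphaphenazole as full inhibition.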
(In general: qHTS replaces the single test concentration by a dilution series.)

The target in assay [2] is Cytochrome P450 2C19 (Homo sapiens) (UniProt P33261). The assay can be described thus: qHTS Assay for Inhibitors and Substrates of Cytochrome P450 2C19 (AID 899). Note: potency is the fitted concentration of half-maximal effect; nearly all actives have a fitted effect of over 60% in size. A digest of the protocol: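 5 nM human CYP2C19 with 10uM Luciferin-H EGE (at KM) in 50mM KPO4, compound preincubated 10 min at 37C, then NADPH regeneration for 60 min at 37C. Luciferin read by luminescence after detection reagent; normalized to 57uM ketoconazole as full inhibition.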

The nature of assay [3]: qHTS Assay for Identification of Small Molecule Antagonists for Thrombopoietin (TPO) Signaling Pathway (AID 918). Note: potency is the fitted concentration of half-maximal effect; nearly all actives have a fitted effect of over 60% in size. The settings on record: TPO-dependent cell signaling reporter, antagonist mode. The method in brief:
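Inhibition read as reduced luciferase luminescence after 24 h at 37 C in IL-3-deprived Ba/F3 cells carrying human TPO receptor and GPIIb-promoter reporter, stimulated with 26 pM TPO (final, its EC50) alongside compound.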

Assay [4] in a line: High Content Imaging Cell-Based qHTS for Inhibitors of the mTORC1 Signaling Pathway in MEF Cells (AID 2667). Note: potency is the fitted concentration of half-maximal effect. The method in brief: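 Read-out is the share of phospho-rpS6-positive cells per well, from Hoechst-normalized Alexa-488 Ser235/236 staining imaged on IN Cell. Cells: WT Tsc2-expressing Tsc2-/-, p53-/- MEFs exposed to compound for 24 hrs.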
The nature of assay [5]: Cytometry Cell-Based qHTS for Inhibitors of the mTORC1 Signaling Pathway in MEF cells (AID 2668). Note: potency is the fitted concentration of half-maximal effect. A digest of the protocol:
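In MEFs grown in DMEM + 10% FBS, a 24 hrs compound exposure preceded imaging of phospho-rpS6 Ser235/236 by laser-scanning cytometry.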

Assay [6] in a line: qHTS for compounds that reverse cellular toxicity of Amyloid beta (A-beta) peptide in yeast: LOPAC Validation Assay (AID 720559). The method in brief:
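Here, A-beta-toxic yeast grow with test compounds at 30 C for 48 hr before optical density at 600 nm is recorded; data are normalized against DMSO and the FeCl3-clioquinol control.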

In assay [7] the target is ATPase family AAA domain-containing protein 5 (Homo sapiens) (UniProt Q96QE3). Put plainly: Validation screen for small molecules that inhibit ELG1-dependent DNA repair in human embryonic kidney (HEK293T) cells expressing luciferase-tagged ELG1 (AID 493107). Note: potency is the fitted concentration of half-maximal effect; nearly all actives have a fitted effect of over 70% in size. A digest of the protocol: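 Luciferase read-out, ONE-Glo, 30 min at room temperature, follows 16 h co-exposure at 37 C of compound and the DNA-damaging agent 5-fluorouridine. Cells: HEK293T with ELG1-luciferase fusion, 2,000 per well, DMSO as vehicle.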

Assay [8] has as its target Arylsulfatase A (Homo sapiens) (UniProt P15289). The assay can be described thus: qHTS screen for enhancers of Arylsulfatase A (ASA1): LOPAC Validation Assay (AID 720538). The method in brief: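 Cell-based enhancement test: residual ASA activity in SV40-transformed I179S patient fibroblasts is measured by pNCS turnover (0.5mM final, 14h, room temperature) following 48h compound incubation; higher fluorescence indicates activation.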

A further assay concerns AS120. The assay can be described thus: qHTS profiling for inhibitors of Plasmodium falciparum proliferation (AID 504749). Note: nearly all actives have a fitted effect of over 60% in size. To be noted: P. falciparum in erythrocytes, SYBR Green DNA, 72 h; series mostly up to 28.7 µM. A digest of the protocol: (§1)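 Each compound contacts P. falciparum-infected red blood cells for 72 h at 37 C; lysis buffer (Tris, EDTA, saponin, Triton X, SYBR Green I) is added and fluorescence measured next morning; values normalized to controls.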

Another assay has as its system ATS189. The assay is described as above. The settings on record: P. falciparum in erythrocytes, SYBR Green DNA, 72 h; series mostly up to 28.7 µM. The method in brief: as §1
The next assay relates to CP192. The assay is described as above. To be noted: P. falciparum in erythrocytes, SYBR Green DNA, 72 h; series mostly up to 28.7 µM. The method in brief: as §1
A further assay deals with CP194. The description is as above. To be noted: P. falciparum in erythrocytes, SYBR Green DNA, 72 h; series mostly up to 28.7 µM. The method in brief:
as §1

A further assay deals with CP201. Described as above. To be noted: P. falciparum in erythrocytes, SYBR Green DNA, 72 h; series mostly up to 28.7 µM. The method in brief: as §1
The subject of another assay is CP203. The description is as above. The settings on record: P. falciparum in erythrocytes, SYBR Green DNA, 72 h; series mostly up to 28.7 µM. The method in brief: as §1
The next assay concerns CP247. The description is as above. The settings on record: P. falciparum in erythrocytes, SYBR Green DNA, 72 h; series mostly up to 28.7 µM. A digest of the protocol: as §1
For a further assay, the system named is DFO2036. The description is as above. To be noted: P. falciparum in erythrocytes, SYBR Green DNA, 72 h; series mostly up to 28.7 µM. The method in brief:
as §1

The test system of another assay is P94_40. Described as above. To be noted: P. falciparum in erythrocytes, SYBR Green DNA, 72 h; series mostly up to 28.7 µM. The method in brief: as §1
The subject of the next assay is PC49. The assay is described as above. To be noted: P. falciparum in erythrocytes, SYBR Green DNA, 72 h; series mostly up to 28.7 µM. The method in brief: as §1
Another assay has as its system TAB109. The assay is described as above. The settings on record: P. falciparum in erythrocytes, SYBR Green DNA, 72 h; series mostly up to 12.8 µM. A digest of the protocol: as §1
Another assay relates to TAB113. Described as above. To be noted: P. falciparum in erythrocytes, SYBR Green DNA, 72 h; series mostly up to 28.7 µM. The method in brief:
as §1

Records with an inconclusive call do not appear. Active and inactive are the calls of the source. Calls come from the whole dose curve; as a rule, active = well fitted curve in the direction sought with a large enough effect; inconclusive = small, poorly fitted or top-dose-only effect, or another doubt; inactive = no such curve, though single readings can be large; an effect the other way counts as inactive or inconclusive.

Cytochrome P450 2C19 (Homo sapiens), sequence (P33261 whole entry, looked up): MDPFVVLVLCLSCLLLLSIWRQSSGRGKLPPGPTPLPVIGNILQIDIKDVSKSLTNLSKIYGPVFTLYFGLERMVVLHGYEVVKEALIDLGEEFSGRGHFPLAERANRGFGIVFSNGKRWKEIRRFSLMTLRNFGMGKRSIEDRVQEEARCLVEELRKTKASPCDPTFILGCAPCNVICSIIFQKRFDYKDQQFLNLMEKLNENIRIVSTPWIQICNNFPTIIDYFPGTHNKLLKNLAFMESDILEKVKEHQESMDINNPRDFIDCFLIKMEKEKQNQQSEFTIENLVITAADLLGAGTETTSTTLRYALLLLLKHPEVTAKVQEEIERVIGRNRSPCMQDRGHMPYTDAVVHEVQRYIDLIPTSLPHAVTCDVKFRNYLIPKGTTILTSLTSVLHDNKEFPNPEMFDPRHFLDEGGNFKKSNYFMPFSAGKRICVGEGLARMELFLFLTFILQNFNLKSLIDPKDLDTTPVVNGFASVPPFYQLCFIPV
Arylsulfatase A (Homo sapiens), sequence (P15289 whole entry, looked up): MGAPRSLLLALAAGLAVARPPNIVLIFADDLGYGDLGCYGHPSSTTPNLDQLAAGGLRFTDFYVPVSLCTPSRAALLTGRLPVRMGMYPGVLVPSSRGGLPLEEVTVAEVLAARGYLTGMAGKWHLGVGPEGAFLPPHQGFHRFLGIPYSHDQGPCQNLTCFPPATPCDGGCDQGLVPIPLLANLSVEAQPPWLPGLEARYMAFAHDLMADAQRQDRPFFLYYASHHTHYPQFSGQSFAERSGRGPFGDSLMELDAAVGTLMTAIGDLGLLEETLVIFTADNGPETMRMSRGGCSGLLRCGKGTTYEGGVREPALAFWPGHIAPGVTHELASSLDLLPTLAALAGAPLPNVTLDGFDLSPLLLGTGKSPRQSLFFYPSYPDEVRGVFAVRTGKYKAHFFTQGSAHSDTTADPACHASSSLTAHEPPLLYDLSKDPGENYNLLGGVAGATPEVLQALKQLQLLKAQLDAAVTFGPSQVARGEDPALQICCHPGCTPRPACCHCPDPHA
Cytochrome P450 2C9 (Homo sapiens), sequence (P11712 whole entry, looked up): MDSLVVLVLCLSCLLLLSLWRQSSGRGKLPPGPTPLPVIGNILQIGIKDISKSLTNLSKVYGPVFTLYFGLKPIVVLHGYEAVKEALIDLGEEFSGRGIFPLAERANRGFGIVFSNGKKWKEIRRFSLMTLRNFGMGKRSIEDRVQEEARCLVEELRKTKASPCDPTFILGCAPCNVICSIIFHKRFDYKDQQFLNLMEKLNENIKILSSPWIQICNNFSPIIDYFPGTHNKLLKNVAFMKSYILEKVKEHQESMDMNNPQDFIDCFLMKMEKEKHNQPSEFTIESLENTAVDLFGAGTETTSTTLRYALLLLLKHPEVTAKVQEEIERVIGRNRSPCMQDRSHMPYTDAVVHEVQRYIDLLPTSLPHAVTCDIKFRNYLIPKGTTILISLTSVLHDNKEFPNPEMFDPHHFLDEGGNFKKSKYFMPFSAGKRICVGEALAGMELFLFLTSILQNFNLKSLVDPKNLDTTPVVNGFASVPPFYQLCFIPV
ATPase family AAA domain-containing protein 5 (Homo sapiens), sequence (Q96QE3 whole entry, looked up, the tested form may be a part): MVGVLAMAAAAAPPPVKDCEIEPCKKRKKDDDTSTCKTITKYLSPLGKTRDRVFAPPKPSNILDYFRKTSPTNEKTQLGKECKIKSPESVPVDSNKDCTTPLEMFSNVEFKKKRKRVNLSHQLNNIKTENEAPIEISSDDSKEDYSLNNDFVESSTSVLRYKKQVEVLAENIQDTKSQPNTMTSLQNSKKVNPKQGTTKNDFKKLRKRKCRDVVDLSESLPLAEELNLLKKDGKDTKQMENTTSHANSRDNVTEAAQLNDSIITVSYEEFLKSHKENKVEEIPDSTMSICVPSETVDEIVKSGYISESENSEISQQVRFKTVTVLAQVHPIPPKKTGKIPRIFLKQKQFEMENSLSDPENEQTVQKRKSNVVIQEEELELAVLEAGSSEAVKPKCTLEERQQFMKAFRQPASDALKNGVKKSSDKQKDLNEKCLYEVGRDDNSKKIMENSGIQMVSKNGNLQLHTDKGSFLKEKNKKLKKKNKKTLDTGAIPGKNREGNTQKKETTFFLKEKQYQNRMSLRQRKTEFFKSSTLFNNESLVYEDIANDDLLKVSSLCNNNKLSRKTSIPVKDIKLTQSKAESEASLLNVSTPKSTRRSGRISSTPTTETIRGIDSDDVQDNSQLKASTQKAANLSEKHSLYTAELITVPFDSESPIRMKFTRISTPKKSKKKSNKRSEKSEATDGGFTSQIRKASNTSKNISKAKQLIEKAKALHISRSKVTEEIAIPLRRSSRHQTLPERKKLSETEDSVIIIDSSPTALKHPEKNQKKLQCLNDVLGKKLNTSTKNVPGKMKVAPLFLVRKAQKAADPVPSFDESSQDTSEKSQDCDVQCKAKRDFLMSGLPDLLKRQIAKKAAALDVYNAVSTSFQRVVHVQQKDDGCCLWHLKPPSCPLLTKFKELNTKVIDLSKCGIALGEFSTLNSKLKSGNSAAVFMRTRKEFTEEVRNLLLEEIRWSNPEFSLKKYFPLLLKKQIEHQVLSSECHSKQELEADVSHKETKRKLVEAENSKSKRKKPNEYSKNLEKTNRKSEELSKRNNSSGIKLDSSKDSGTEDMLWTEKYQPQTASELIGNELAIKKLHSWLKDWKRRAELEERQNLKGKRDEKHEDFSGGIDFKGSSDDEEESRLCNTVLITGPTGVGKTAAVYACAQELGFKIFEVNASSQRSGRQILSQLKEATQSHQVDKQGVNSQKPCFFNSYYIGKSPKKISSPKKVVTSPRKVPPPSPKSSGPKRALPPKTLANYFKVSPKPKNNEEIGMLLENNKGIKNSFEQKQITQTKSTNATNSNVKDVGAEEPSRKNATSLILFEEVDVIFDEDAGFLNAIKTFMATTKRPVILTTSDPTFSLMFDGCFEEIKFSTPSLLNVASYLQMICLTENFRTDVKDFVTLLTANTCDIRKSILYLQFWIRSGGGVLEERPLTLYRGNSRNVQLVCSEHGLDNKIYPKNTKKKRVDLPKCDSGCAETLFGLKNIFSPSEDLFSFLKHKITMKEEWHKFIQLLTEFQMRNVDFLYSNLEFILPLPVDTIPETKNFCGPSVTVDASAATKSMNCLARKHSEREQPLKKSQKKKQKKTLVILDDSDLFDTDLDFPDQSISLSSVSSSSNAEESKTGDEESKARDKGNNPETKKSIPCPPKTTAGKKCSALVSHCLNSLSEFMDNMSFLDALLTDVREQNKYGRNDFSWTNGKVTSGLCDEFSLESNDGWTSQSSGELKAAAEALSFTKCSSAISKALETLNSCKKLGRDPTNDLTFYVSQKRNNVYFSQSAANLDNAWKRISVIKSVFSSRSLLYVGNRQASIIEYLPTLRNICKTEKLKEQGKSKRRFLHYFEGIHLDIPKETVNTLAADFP

For `S=C(S)N1CCCC1`, the Potency in assay [1] was 2 µM (active); in assay [2], 3.98 µM (active); in assay [3] it was 3.98 µM (active); in assay [4], 2.93 µM (active); in assay [5], 4.65 µM (active). The compound was classed as inactive in assay [6].
For the compound `COc1cc(OC)c(/C=C2/C(=O)Nc3ccccc32)c(OC)c1`, the Potency in assay [7] is 16.4 µM (active). Moreover, in [8], the outcome was inactive.
On to `C[C@]12CC[C@H]3[C@@H](CCC4=CC(=O)CC[C@@]43C)[C@@H]1CC[C@@H]2O`, for which the Potency entry with AS120, with ATS189, with CP192, in the assay on CP194, with CP201 and in the assay with CP203 was “inactive” each time. The Potency result with CP247, in the assay with DFO2036, in the assay on P94_40, with PC49, with TAB109 and with TAB113 was “inactive” throughout.
